# Results filed as inconclusive are left out. Values without a mark were called inactive. The source made the active and inactive calls. Calls follow the shape of the dose curve; as a rule, active = well fitted activation curve with a large enough effect; inconclusive = small, poorly fitted or top-dose-only effect; inactive = flat fitted curve, though single readings scatter.
# Experiment: Cell Proliferation Assay against the TMD8 Cell Line (Caspase readout at 16 hrs) (AID 651712)
# Details: TMD8 lymphoma cells, caspase activation luminescence; series mostly up to 46.1 µM; caspase activation: at the top concentration
# In short: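 TMD8 cells (500/well) in phenol-red-free RPMI with glutamine, 5% FBS, were exposed to compounds for 16 h at 37 °C. Caspase 3/7 activation was read by Caspase-Glo luminescence; percent activity normalised to DMSO (0%) and 9.2 uM bortezomib final (100%).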
# Potency is read from the fitted curve at half-maximal effect.
SMILES,Potency,caspase activation
Cc1csc(-c2nnc(Nc3ccc(Oc4ncccc4-c4ccnc(N)n4)cc3)c3ccccc23)c1,23.5 µM (active),–
Cc1cc2c(cc1C1(c3ccc(C(=O)O)cn3)CC1)C(C)(C)CCC2(C)C,–,-1.54%
CCCCc1ccc(NS(=O)(=O)c2ccc(C)c(C(=O)N3CCN(c4cccc(C)c4C)CC3)c2)cc1,20.9 µM (active),–
Nc1ccc(-c2ccc3ncc4ccc(=O)n(-c5cccc(C(F)(F)F)c5)c4c3c2)cn1,0.118 µM (active),–
CCc1cc(-c2n[nH]c(C)c2-c2ccc3c(c2)OCCO3)c(O)cc1O,23.5 µM (active),–
O=C(Nc1ccc(OC(F)(F)F)cc1)c1sccc1NCc1ccnc2ccccc12,–,-5.91%
CCN(CC)CCCCNc1nc2cc(Cl)c(Cl)cc2nc1-c1ccc(-c2cccs2)s1,–,16.5%
COc1cccc(OC)c1-c1cc(C(=O)NC2(C(=O)O)C3CC4CC(C3)CC2C4)nn1-c1ccnc2cc(Cl)ccc12 (stereo not given),23.5 µM (active),–
CC(=O)NCCC(=O)N[C@@H](CCC(N)=O)C(=O)N[C@@H](CO)C(=O)N[C@@H](CCC(N)=O)C(=O)N[C@@H](CCC(N)=O)C(=O)N[C@H](C(=O)N[C@@H](Cc1ccccc1)C(=O)N[C@]1(C)CCCCCCC=CCCC[C@@](C)(C(=O)N[C@@H](CCC(N)=O)C(=O)N[C@@H](CC(N)=O)C(N)=O)NC(=O)[C@H](CC(C)C)NC(=O)[C@H](CC(C)C)NC(=O)[C@@H](CCCNC(=N)N)NC(=O)[C@H](Cc2c[nH]c3ccccc23)NC(=O)[C@H](CC(C)C)NC(=O)[C@H](CC(N)=O)NC1=O)[C@H](C)O,–,29.3%
CC(C)Oc1cc(Nc2nc(N[C@@H](C)c3ccc(F)cn3)ncc2Cl)[nH]n1,–,-1.14%

# From PubChem BioAssay (NCATS)
